Screening data: PubChem BioAssay, several laboratories
PfHsp90 yeast 2 = inhibits growth of yeast expressing Plasmodium falciparum Hsp90; 310,000 tested, 0.32% active; inhibition, % at 9.4 µM; S. cerevisiae expressing PfHsp90, BacTiter-Glo ATP, 48 h; yeast lacking PDR1 and PDR3 efflux regulators; AID 504621;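 active = every replicate shows inhibition above about 80%, whatever the replicate mean, limit read from the data; inconclusive = mean inhibition reaches the set limit but some replicate falls short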;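 also: 0% = DMSO neutral controls and 100% = 20 µM radicicol positive controls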
tim10-1 inh = tim10-1 yeast growth inhibition; S. cerevisiae tim10-1 ts strain growth, BacTiter-Glo, 24 h; inhibition, % at 20 µM; 330,000 tested, 2.2% active;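 active = inhibition of at least 40%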;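 also: mutant grown at 25 °C; 0% = DMSO wells with yeast and 100% = wells holding no yeast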
TIM10 inh = TIM10 yeast growth inhibition. inhibition, % at 10 µM. S. cerevisiae TIM10 strain growth, BacTiter-Glo luminescence, 24 h. 330,000 tested, 1.4% active;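 active = inhibition of 40% or more at the single tested concentration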;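 also: wild-type TIM10 isogenic control strain grown at permissive 25 °C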
ATG4B inhibitor = ATG4B (human) cysteine protease inhibition; 340,000 tested, 0.51% active; ATG4B cleavage of LC3-PLA2, NBD-HPC fluorescence, 1 h; inhibition, % at 8.33 µM; Q9Y4P1; in the data active = inhibition above about 40%
Target sequence (Q9Y4P1 whole entry, looked up): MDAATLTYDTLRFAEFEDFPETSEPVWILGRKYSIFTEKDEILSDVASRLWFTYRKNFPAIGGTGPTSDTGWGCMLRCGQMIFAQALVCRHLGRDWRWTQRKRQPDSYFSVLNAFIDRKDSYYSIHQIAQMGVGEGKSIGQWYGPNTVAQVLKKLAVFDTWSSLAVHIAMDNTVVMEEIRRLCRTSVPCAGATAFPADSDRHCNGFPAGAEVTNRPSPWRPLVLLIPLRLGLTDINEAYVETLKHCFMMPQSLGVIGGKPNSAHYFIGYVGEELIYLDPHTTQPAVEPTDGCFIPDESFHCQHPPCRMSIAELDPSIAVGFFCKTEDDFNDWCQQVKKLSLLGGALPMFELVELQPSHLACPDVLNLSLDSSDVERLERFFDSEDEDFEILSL
tim23-1 inh = tim23-1 yeast growth inhibition; S. cerevisiae tim23-1 growth, BacTiter-Glo luminescence, 24 h; inhibition, % at 20 µM; 330,000 tested, 1.3% active;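 active = growth inhibition of the mutant yeast at or above 50%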;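 also: temperature-sensitive mutant grown at 25 °C; plate controls were DMSO-treated mutant yeast for no effect and medium wells lacking yeast for full effect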
SKKanGAS inh = SKKanGAS growth inhibition. S. pyogenes SKKanGAS, kanamycin growth, BacTiter-Glo, 6 h. inhibition, % at 7.5 µM. 300,000 tested, 1.3% active. AID 1662;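 active = mean replicate score, as percent of positive control median, at least 50; inconclusive = mean below 50 but one replicate at or above 50; inactive = mean and every replicate below 50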;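 also: strain carries kanamycin resistance gene driven by streptokinase promoter and grows in 40 µg/ml kanamycin; loss of luminescence reflects streptokinase promoter inhibition or plain growth inhibition; 0% = median of DMSO wells and 100% = positive control at its reference dose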
tim10-1 conf = confirmation of tim10-1 mutant yeast growth inhibitors; shares compounds with tim10-1 inh; S. cerevisiae tim10-1 ts strain growth, BacTiter-Glo, 24 h; inhibition, % at 20 µM; 7,400 tested, 56% active;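 active = inhibition of yeast growth at or above a set limit in either of two repeat tests at 20 µM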;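 also: tim10-1 mutant grown at permissive 25 °C to find synthetic lethal compounds; 0% = DMSO yeast wells and 100% = medium wells without yeast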
* = called active by the depositor. Most compounds without a hit are left out; they make up all but 4.7% or so of the library.

Screening O=C(COc1ccc(Cl)cc1Cl)N/N=C/c1ccc[nH]1 returned PfHsp90 yeast 2 14.9, tim10-1 inh 44.2*, TIM10 inh 1.5, ATG4B inhibitor -6.9, tim23-1 inh 32.1, SKKanGAS inh -1.1 and tim10-1 conf -1.9.
O=C(O)CN1CCN(Cc2ccc(F)cc2)C1=O was read as PfHsp90 yeast 2 7.9, tim10-1 inh -2.2, TIM10 inh -0.4, ATG4B inhibitor 0.0, tim23-1 inh 5.2 and SKKanGAS inh -3.5.
`O=C1Nc2cc(C(=O)N3CCN(c4ccccn4)CC3)ccc2S/C1=C\c1ccccc1` gave PfHsp90 yeast 2 -8.4, tim10-1 inh 41.8*, TIM10 inh 30.5, ATG4B inhibitor -1.2, tim23-1 inh 42.4, SKKanGAS inh 53.3* and tim10-1 conf -8.4.
Screening O=C(Nc1ccccc1)Nc1ccccc1NS(=O)(=O)c1cccs1 returned PfHsp90 yeast 2 -1.3, tim10-1 inh 5.2, TIM10 inh 1.3, ATG4B inhibitor -2.1, tim23-1 inh 7.2 and SKKanGAS inh -4.1.
Screening CC1Cc2cc(/C(O)=C3/C(=O)C(=O)N(CCN4CCOCC4)C3c3cccc(O)c3)ccc2O1 (stereo not given) returned PfHsp90 yeast 2 10.6, tim10-1 inh 0.5, TIM10 inh -7.3, ATG4B inhibitor -6.3, tim23-1 inh -3.7 and SKKanGAS inh 7.8.
`CCOC(=O)c1c(NC(=O)CCN2CCOCC2)sc2c1CC(C)(C)OC2` gave PfHsp90 yeast 2 -1.7, tim10-1 inh 41.8*, TIM10 inh 12.5, ATG4B inhibitor -0.6, tim23-1 inh 28.5, SKKanGAS inh 3.5 and tim10-1 conf 24.9.
`COc1ccc2sc(-c3ccc(S(C)(=O)=O)cc3)c(C#CCO)c2c1` gave PfHsp90 yeast 2 -11.0, tim10-1 inh 43.1*, TIM10 inh 15.4, ATG4B inhibitor -13.3, tim23-1 inh 46.9 and tim10-1 conf 41.0*.
Cc1ccc(C)c(NC(=S)N/N=C2\CCc3ccccc32)c1 was read as PfHsp90 yeast 2 -50.7, tim10-1 inh 29.5, TIM10 inh 36.6, ATG4B inhibitor -1.1, tim23-1 inh 31.2 and SKKanGAS inh inconclusive.
`CCOC(=O)c1cnc2ccc(C)cc2c1Nc1ccc(N2CCOCC2)cc1` gave PfHsp90 yeast 2 -15.0, tim10-1 inh 41.3*, TIM10 inh 15.4, ATG4B inhibitor -4.8, tim23-1 inh -16.6, SKKanGAS inh -3.8 and tim10-1 conf 25.6.
`COc1ccc(N2CCN(C(=O)c3cc(-c4ccc(F)cc4)[nH]c3C)CC2)cc1` gave PfHsp90 yeast 2 4.2, tim10-1 inh 42.0*, TIM10 inh 10.6, ATG4B inhibitor -18.2, tim23-1 inh 32.2, SKKanGAS inh 13.1 and tim10-1 conf 39.7*.
COc1ccc(N2C(=O)c3ccccc3C(C)(C)C2=O)cc1 was read as PfHsp90 yeast 2 -7.4, tim10-1 inh 23.2, TIM10 inh 26.7, ATG4B inhibitor -4.0, tim23-1 inh 45.4 and SKKanGAS inh 2.7.
`Cc1cc2ncn(C(=O)c3c(-c4ccccc4)noc3C)c2cc1C` gave PfHsp90 yeast 2 -15.3, tim10-1 inh 40.8*, TIM10 inh 33.8, ATG4B inhibitor -5.9, tim23-1 inh 40.6, SKKanGAS inh 2.8 and tim10-1 conf 24.0.
C=CCn1c(CCn2c3ccccc3c3ccccc32)n[nH]c1=S was read as PfHsp90 yeast 2 -1.1, tim10-1 inh 43.4*, TIM10 inh 33.1, ATG4B inhibitor 6.2, tim23-1 inh 29.1, SKKanGAS inh 1.0 and tim10-1 conf 36.5*.
`COc1ccc(-c2ccc(S(=O)(=O)n3nc(OC(=O)c4cccs4)cc3N)cc2)cc1` gave PfHsp90 yeast 2 -11.1, tim10-1 inh 19.0, TIM10 inh -13.8, ATG4B inhibitor 15.4, tim23-1 inh 9.2 and SKKanGAS inh 10.2.
Screening CSc1ccc(NC(=O)Nc2cccn(Cc3ccccc3)c2=O)cc1 returned PfHsp90 yeast 2 9.2, tim10-1 inh -0.8, TIM10 inh 29.9, ATG4B inhibitor 4.8, tim23-1 inh 26.1 and SKKanGAS inh 9.0.
`COc1ccc2c(c1)C(=O)N(c1ccccc1C)C(=O)C2(C)C` gave PfHsp90 yeast 2 6.7, tim10-1 inh 47.3*, TIM10 inh 33.2, ATG4B inhibitor -7.2, tim23-1 inh 32.1, SKKanGAS inh -6.6 and tim10-1 conf 29.6.
`CN(C)CCNC(=O)c1ccc2c(=O)n(Cc3ccc(Cl)cc3)c(=S)[nH]c2c1` gave PfHsp90 yeast 2 -4.0, tim10-1 inh 45.1*, TIM10 inh 25.7, ATG4B inhibitor 6.3, tim23-1 inh 26.2, SKKanGAS inh 14.7 and tim10-1 conf 29.5.
For O=C(/C=C/c1ccccc1)c1ccccc1 the results were PfHsp90 yeast 2 -14.5, tim10-1 inh 18.4, TIM10 inh 5.1, ATG4B inhibitor -6.0, tim23-1 inh 12.9 and SKKanGAS inh 4.4.
CC(C)(C)c1ccc(OCC(=O)NNC(=O)Nc2ccccc2)cc1 was read as PfHsp90 yeast 2 -26.5, tim10-1 inh 16.9, TIM10 inh 2.7, ATG4B inhibitor 2.2, tim23-1 inh 13.4 and SKKanGAS inh 0.2.
`N=C(N)N=Nc1c(O)[nH]c2ccc(Br)cc12` gave PfHsp90 yeast 2 4.9, tim10-1 inh 3.4, TIM10 inh 6.8, ATG4B inhibitor -0.2, tim23-1 inh 1.0 and SKKanGAS inh 0.7.
CC(C)(C)NC(=O)CSc1ncnc2c1nnn2Cc1ccccc1Cl was read as PfHsp90 yeast 2 0.3, tim10-1 inh 47.7*, TIM10 inh 16.1, ATG4B inhibitor -11.6, tim23-1 inh 25.7, SKKanGAS inh -3.6 and tim10-1 conf 25.5.
Cc1cc(N=Nc2ccc(Cl)cc2)cc(CN2CCCC2)c1O was read as PfHsp90 yeast 2 -3.7, tim10-1 inh 44.5*, TIM10 inh 24.6, ATG4B inhibitor -0.2, tim23-1 inh 24.8, SKKanGAS inh -1.1 and tim10-1 conf 26.9.
CC(C)N(C(=S)Nc1cccc(C(F)(F)F)c1)C(C)c1ccccn1 (stereo not given) was read as tim10-1 inh 42.8*, TIM10 inh 2.8, ATG4B inhibitor 10.7, tim23-1 inh 39.6, SKKanGAS inh -2.6 and tim10-1 conf 26.0.
For COc1cnc(-c2ccccn2)nc1Sc1ccc(F)cc1 the results were PfHsp90 yeast 2 1.9, tim10-1 inh 41.5*, TIM10 inh 19.9, ATG4B inhibitor 28.0, tim23-1 inh 41.4, SKKanGAS inh 56.5* and tim10-1 conf 34.2*.
`CCc1ccc(OCC(=O)Nc2ccc(N3CCN(C(=O)c4ccccc4)CC3)cc2)cc1` gave PfHsp90 yeast 2 -8.0, tim10-1 inh -7.9, TIM10 inh -6.3, ATG4B inhibitor -1.8, tim23-1 inh -16.9 and SKKanGAS inh -3.2.
Screening CCOC(=O)c1cc(CC)sc1NC(=O)c1ccc2c(c1)OCCO2 returned PfHsp90 yeast 2 4.5, tim10-1 inh 41.3*, TIM10 inh 32.2, ATG4B inhibitor 3.5, tim23-1 inh 16.5, SKKanGAS inh -3.6 and tim10-1 conf 9.1.
